PubChem BioAssay (NCI)
The panel holds about 79,000 compounds, 15% with a hit somewhere; the sample as a whole holds those more often. Activity calls are given as the source filed them. Cut-off read from the data, not from the text of the source: active = growth inhibition above about 70%; inactive = the rest.

Experiment: NCI Yeast Anticancer Drug Screen. Data for the mlh1 rad18 strain (AID 175)
Settings: S. cerevisiae mlh1 rad18 strain growth inhibition; at 50.0 µM (retest, dose inferred, filed as 5.0); active compounds read high
Summary of the method: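 Genetically defined yeast (DNA repair-deficient) exposed to compounds; growth inhibition determined relative to vehicle.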

| SMILES | growth inhibition |
| --- | --- |
| C=CC(=O)N1C/C(=C\c2ccc(F)cc2)C(=O)/C(=C/c2ccc(F)cc2)C1 | 91% (active) |
| CCOc1ccc2c(c1)n([O-])c1ccccc1[n+]2=O | 98% (active) |
| O=C(/C(Cl)=N/O)c1ccccc1 | 99% (active) |
| O=C(NC1CCN(Cc2ccccc2)CC1)c1ccc(I)cc1 | 78% (active) |
| O=C1c2ccccc2CCC1C(O)(C(F)(F)F)C(F)(F)F (stereo not given) | 20% (inactive) |
| O=C(C(=O)n1ncc(Cl)c(Cl)c1=O)n1ncc(Cl)c(Cl)c1=O | 3% (inactive) |
| OC1OCC(OCc2ccccc2)C(OCc2ccccc2)C1OCc1ccccc1 (stereo not given) | 86% (active) |
| CN1CCC(OC(=O)c2ccc3ncccc3c2)CC1 | 7% (inactive) |
| CCC(c1ccc(O)cc1)C(CC)c1ccc(OCC(N)=O)cc1 (stereo not given) | 44% (inactive) |
| CCCCCCCC(=O)O[C@H]1[C@H]2[C@@H](CC1(C)C)C(=O)[C@]13O[C@H]1C(=O)[C@]1(CO1)[C@]23C | 97% (active) |
| CN1CCCN(C)C1c1cc([N+](=O)[O-])ccc1O | 99% (active) |
| CCOC(=O)C[n+]1c(C)sc2ccccc21 | 43% (inactive) |
| O=C(O)C(CCc1cccc2ccccc12)c1ccccc1 (stereo not given) | 98% (active) |
| O=C1C(Cl)=C(Cl)C(=O)C2CC=CCC12 (stereo not given) | 99% (active) |
| Nc1n[nH]c(=O)c2cccnc12 | -14% (inactive) |
| OC(CBr)c1cc(-c2ccccc2)nc2ccccc12 (stereo not given) | 97% (active) |
| O=C(O)CCCc1ccc2c(c1)CC1(C2)Cc2ccc(CCCC(=O)O)cc2C1 | 45% (inactive) |
| CC1=Nc2ccccc2/C1=C\c1c(C)[nH]c2ccccc12 | 94% (active) |
| CC(=O)C(C(=N)C#N)C(=O)Nc1ccccc1 (stereo not given) | 6% (inactive) |
| COc1ccc2nc3cc(Cl)ccc3c(NCCC[N+](C)(C)CCCCCCCCCC[N+](C)(C)CCCNc3c4ccc(Cl)cc4nc4ccc(OC)cc34)c2c1 | 99% (active) |

| SMILES | growth inhibition |
| --- | --- |
| Oc1cc(Cl)cc2c1-c1ccc(Cl)cc1C2O (stereo not given) | 98% (active) |
| CC1(C)OC(=O)C(=NNc2ccccc2[N+](=O)[O-])C(=O)O1 | 7% (inactive) |
| Clc1ccc(OCC2CO2)c(Cl)c1 (stereo not given) | 84% (active) |
| O=c1ccc([N+](=O)[O-])c[nH]1.[Ag] | 97% (active) |
| O=C1CSC(c2c[nH]c3ccccc23)N1c1cccc(Cl)c1 (stereo not given) | 97% (active) |
| Fc1cccc(NC(=S)SCc2ccco2)c1 | 89% (active) |
| S=c1[nH]nc(SCc2ccc(Cl)c(Cl)c2)c2[nH]cnc12 | -16% (inactive) |
| Cc1c(Cl)cccc1NC(=O)/C(Cl)=C(\Cl)C(=O)O | 39% (inactive) |
| Nc1ccc2ccc3cccc4ccc1c2c34 | 97% (active) |
| O=C(C(/C=N/C(=S)NCc1ccccc1)=C(/O)c1ccccc1)c1ccccc1 | 71% (active) |
| C/C(=N\NC(=S)Nc1ccc(Cl)cc1)c1nc2ncccc2[nH]1 | 98% (active) |
| O=C(/C=C\c1ccc(Cl)c(Cl)c1)c1cccs1 | 6% (inactive) |
| CC12CC(O)C3C(CCC4CCCCC43C)C1CC/C2=N/O (stereo not given) | 5% (inactive) |
| CCCn1cc2c(SC)nc(SC)nc2n1 | 14% (inactive) |
| Cc1ccc(C2(O)c3ccccc3-c3ccccc32)cc1 | 98% (active) |
| C=CCc1ccc2c(C)cc[n+](C)c2c1O | 99% (active) |
| COC(=O)c1nc(NC#N)[nH]c(=O)c1CCCCCc1cnc(NC#N)nc1 | -2% (inactive) |
| Cc1c2cnccc2c(C)c2c1c1ccccc1n2CCOC(=O)c1ccccc1 | 87% (active) |
| C/C(=N/O)c1ccc2c(c1)C(C)c1ccccc1-2 (stereo not given) | -103% (inactive) |
| Oc1ccc2ccccc2c1I | 55% (inactive) |
